Measurements reported in the supplement of paper PMC9262897, “Low-cost anti-mycobacterial drug discovery using engineered E. coli” (Nature Communications, 2022).
Where a name gives a salt, the structure may show the parent alone. ± gives the standard deviation of the averaged measurements.

What was measured:
Assay in all cases: growth (OD600 after 10 h); higher = more growth (less inhibition)
[1] = test system: E. coli TESEC Alr+ wild-type control; conditions: compound 0.1 mM; raw OD600 reference: median of DMSO wells 0.241, cell-free background 0.041
Protocol: (§1)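 TESEC Mtb Alr E. coli, or the Alr+ wild-type control, in 384-well plates with Prestwick library compounds at 0.1 mM and 1% DMSO, across arabinose induction levels of 1E3 to 1E7 nM. Growth is read as OD600 after 10 h at 37 °C in triplicate biological replicates.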

E. coli TESEC Mtb Alr [2] = conditions: compound 0.1 mM
Protocol: as §1

E. coli TESEC Mtb Asd = conditions: compound 0.1 mM
Protocol: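 TESEC E. coli strains in which the native enzyme is deleted and replaced by arabinose-inducible Mtb Asd, DapB, CysH or TrpD, each grown in its selective medium. Strains were screened against the Prestwick library at 0.1 mM and 1% DMSO in 384-well format at low and high arabinose induction. Growth is read as OD600 after 10 h in triplicate.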

[3] = test system: E. coli TESEC Alr+ wild-type control; conditions: compound 0.1 mM; raw OD600 reference: median of DMSO wells 0.49, cell-free background 0.052
Protocol: (§2)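 TESEC Mtb Alr E. coli (ΔaraC ΔtolC ΔentC Δalr ΔdadX, arabinose-inducible Mtb Alr) or the Alr+ wild-type control strain, grown in defined M9-fructose medium without D-alanine in 96-well plates with Prestwick library compounds at 0.1 mM and 1% DMSO. Low Alr induction is 0.1 µM arabinose and high induction is 10 mM arabinose.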

E. coli TESEC Mtb Alr [4] = conditions: compound 0.1 mM; remark: listed apart in the source
Protocol: as §2

[5] = arabinose 1000 nM, raw OD600 reference: median of DMSO wells 0.294, cell-free background 0.041
[6] = arabinose 10000 nM, raw OD600 reference: median of DMSO wells 0.264, cell-free background 0.041
[7] = arabinose 100000 nM, raw OD600 reference: median of DMSO wells 0.201, cell-free background 0.041
[8] = arabinose 1000000 nM, raw OD600 reference: median of DMSO wells 0.193, cell-free background 0.041
[9] = arabinose 10000000 nM, raw OD600 reference: median of DMSO wells 0.146, cell-free background 0.041
[10] = arabinose induction (level): High, raw OD600 reference: median of DMSO wells 0.331, cell-free background 0.041
[11] = arabinose induction (level): Low, raw OD600 reference: median of DMSO wells 0.417, cell-free background 0.041
[12] = arabinose 100 nM, raw OD600 reference: median of DMSO wells 0.413, cell-free background 0.052
[13] = arabinose 10000000 nM, raw OD600 reference: median of DMSO wells […], cell-free background 0.052

Compound | growth [1] | growth (E. coli TESEC Mtb Alr [2]; [5]) | growth (E. coli TESEC Mtb Alr [2]; [6]) | growth (E. coli TESEC Mtb Alr [2]; [7]) | growth (E. coli TESEC Mtb Alr [2]; [8]) | growth (E. coli TESEC Mtb Alr [2]; [9]) | growth (E. coli TESEC Mtb Asd; [10]) | growth (E. coli TESEC Mtb Asd; [11]) | growth [3] | growth (E. coli TESEC Mtb Alr [4]; [12]) | growth (E. coli TESEC Mtb Alr [4]; [13])
CCCNC(C)(C)COC(=O)c1ccccc1 [Meprylcaine hydrochloride] | 0.234 ± 0.0059 | 0.298 ± 0.0024 | 0.2777 ± 0.0023 | 0.211 ± 0.0098 | 0.215 ± 0.025 | 0.133 ± 0.0041 | 0.281 ± 0.061 | 0.338 ± 0.025 | 0.6187 ± 0.0042 | 0.419 ± 0.0049 | 0.339 ± 0.0092
CC(=O)OCC(=O)NCCCOc1cccc(CN2CCCCC2)c1 [Roxatidine Acetate HCl] | 0.241 ± 0.013 | 0.302 ± 0.0074 | 0.265 ± 0.008 | 0.212 ± 0.024 | 0.186 ± 0.0084 | 0.139 ± 0.0026 | 0.29 ± 0.046 | 0.389 ± 0.023 | 0.673 ± 0.062 | 0.408 ± 0.0076 | 0.3569 ± 0.0035
CC(=O)[C@H]1CC[C@H]2[C@@H]3CC=C4C[C@@H](O)CC[C@]4(C)[C@H]3CC[C@]12C [Pregnenolone] | 0.166 ± 0.0078 | 0.235 ± 0.015 | 0.239 ± 0.016 | 0.173 ± 0.029 | 0.136 ± 0.0035 | 0.159 ± 0.0019 | 0.168 ± 0.026 | 0.343 ± 0.034 | 0.458 ± 0.0056 | 0.398 ± 0.0084 | 0.2327 ± 0.0018
CO/N=C(\C(=O)N[C@@H]1C(=O)N2C(C(=O)O)=C(COC(N)=O)CS[C@H]12)c1ccco1 [Cefuroxime sodium salt] | 0.0579 ± 0.0016 | 0.0404 ± 0.0013 | 0.0396 ± 0.00059 | 0.0725 ± 0.0027 | 0.0701 ± 0.0021 | 0.115 ± 0.0014 | 0.213 ± 0.0073 | 0.232 ± 0.0044 | 0.0629 ± 0.0034 | 0.04693 ± 0.0004 | 0.169 ± 0.024
N=C(N)N1CCc2ccccc2C1 [Debrisoquin sulfate] | 0.237 ± 0.0047 | 0.288 ± 0.013 | 0.254 ± 0.0074 | 0.222 ± 0.036 | 0.174 ± 0.0076 | 0.147 ± 0.0083 | 0.373 ± 0.058 | 0.373 ± 0.027 | 0.567 ± 0.039 | 0.406 ± 0.01 | 0.334 ± 0.013
CN(Cc1ccc(C(C)(C)C)cc1)Cc1cccc2ccccc12 [Butenafine Hydrochloride] | 0.182 ± 0.0021 | 0.177 ± 0.0088 | 0.2 ± 0.0095 | 0.147 ± 0.0047 | 0.0789 ± 0.0012 | 0.116 ± 0.0035 | 0.204 ± 0.012 | 0.182 ± 0.019 | 0.399 ± 0.012 | 0.312 ± 0.013 | 0.11 ± 0.0097
O=c1[nH]cnc2c1ncn2[C@H]1CC[C@@H](CO)O1 [Didanosine] | 0.18 ± 0.011 | 0.293 ± 0.023 | 0.27 ± 0.0051 | 0.16 ± 0.015 | 0.149 ± 0.0069 | 0.199 ± 0.0058 | 0.157 ± 0.0043 | 0.165 ± 0.013 | 0.503 ± 0.045 | 0.425 ± 0.0085 | 0.225 ± 0.019
Cc1cc(/C=C/c2ccc3cc(N(C)C)ccc3[n+]2C)c(C)n1-c1ccccc1 [Pyrvinium pamoate] | 0.0976 ± 0.0031 | 0.0602 ± 0.0021 | 0.0614 ± 0.0072 | 0.0747 ± 0.009 | 0.0511 ± 0.00066 | 0.0872 ± 0.0092 | 0.071 ± 0.00096 | 0.0642 ± 0.0028 | 0.141 ± 0.019 | 0.142 ± 0.013 | 0.162 ± 0.025
C1CCC(C(CC2CCCCN2)C2CCCCC2)CC1 (stereo not drawn) [Perhexiline maleate] | 0.0393 ± 0.0002 | 0.0389 ± 0.00046 | 0.03913 ± 0.00021 | 0.0407 ± 0.00064 | 0.03897 ± 0.00023 | 0.0389 ± 0.0004 | 0.04767 ± 0.00047 | 0.048 ± 0.0016 | 0.0486 ± 0.00055 | 0.168 ± 0.18 | 0.0522 ± 0.0012
Oc1c(Cl)cc(Cl)c(Cl)c1Cc1c(O)c(Cl)cc(Cl)c1Cl [Hexachlorophene] | 0.0444 ± 0.00067 | 0.04387 ± 0.00038 | 0.0445 ± 0.00086 | 0.04433 ± 0.00015 | 0.04387 ± 5.8e-05 | 0.0464 ± 0.0029 | 0.0582 ± 0.0021 | 0.0553 ± 0.004 | 0.05693 ± 0.00042 | 0.063 ± 0.0035 | 0.0602 ± 0.0016
CC(C)(C(=O)c1cccnc1)c1cccnc1 [Metyrapone] | 0.246 ± 0.0034 | 0.311 ± 0.017 | 0.273 ± 0.0073 | 0.198 ± 0.0061 | 0.2 ± 0.017 | 0.1411 ± 0.00086 | 0.317 ± 0.017 | 0.428 ± 0.0064 | 0.637 ± 0.095 | 0.409 ± 0.013 | 0.3383 ± 0.0029
CN(C/C=C/C#CC(C)(C)C)Cc1cccc2ccccc12 [Terbinafine] | 0.214 ± 0.0072 | 0.272 ± 0.0085 | 0.226 ± 0.025 | 0.177 ± 0.0062 | 0.085 ± 0.0043 | 0.174 ± 0.0062 | 0.296 ± 0.046 | 0.41 ± 0.037 | 0.358 ± 0.013 | 0.145 ± 0.035 | 0.0574 ± 0.0026
O=C(O)CCC(=O)c1ccc(-c2ccccc2)cc1 [Fenbufen] | 0.201 ± 0.0054 | 0.232 ± 0.013 | 0.229 ± 0.0062 | 0.137 ± 0.0052 | 0.128 ± 0.0089 | 0.127 ± 0.0092 | 0.25 ± 0.049 | 0.286 ± 0.047 | 0.441 ± 0.051 | 0.399 ± 0.013 | 0.235 ± 0.007
